For 93 molecules, inhibition results are on record in PubChem BioAssay AID1347418 (Sanford-Burnham Center for Chemical Genomics, 2020).

Among all 1,300 compounds or so, about 750 (58%) were called active. The list shows a part of the results. Values without a mark were called inactive.

For the assay, the target named is Sulfhydryl oxidase 1 (Homo sapiens) (UniProt O00391). Put plainly: inhibition of human sulfhydryl oxidase QSOX1 – biochemical, ROS-Glo H2O2 luminescence, HTS, primary screen (AID 1347418). The following applies: recombinant QSOX1, ROS-Glo H2O2 luminescence; at 12.5 µM; hits give high values; active = any value above zero.
Chain of Sulfhydryl oxidase 1 (Homo sapiens) (O00391 whole entry, looked up): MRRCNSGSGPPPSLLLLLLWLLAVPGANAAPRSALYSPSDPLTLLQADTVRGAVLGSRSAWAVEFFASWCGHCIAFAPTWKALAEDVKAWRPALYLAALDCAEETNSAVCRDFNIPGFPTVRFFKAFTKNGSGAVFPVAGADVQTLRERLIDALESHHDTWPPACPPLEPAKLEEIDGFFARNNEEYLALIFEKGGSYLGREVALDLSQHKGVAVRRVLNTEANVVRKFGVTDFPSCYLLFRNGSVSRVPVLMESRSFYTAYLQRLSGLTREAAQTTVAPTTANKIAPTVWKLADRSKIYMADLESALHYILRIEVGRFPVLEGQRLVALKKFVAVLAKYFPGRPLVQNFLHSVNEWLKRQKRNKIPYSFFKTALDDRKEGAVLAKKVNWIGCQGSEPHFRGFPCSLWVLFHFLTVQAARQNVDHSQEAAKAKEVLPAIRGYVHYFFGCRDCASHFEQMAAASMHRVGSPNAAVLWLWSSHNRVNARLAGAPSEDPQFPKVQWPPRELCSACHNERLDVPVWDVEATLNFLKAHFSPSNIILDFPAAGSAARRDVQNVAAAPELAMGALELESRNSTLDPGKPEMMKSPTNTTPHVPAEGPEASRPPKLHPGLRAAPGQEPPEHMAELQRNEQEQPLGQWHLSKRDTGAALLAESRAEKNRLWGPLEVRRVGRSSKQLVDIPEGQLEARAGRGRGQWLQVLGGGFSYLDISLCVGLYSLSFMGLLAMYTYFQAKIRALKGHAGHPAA
One may read the inhibition as the relative decrease from the control value, in per cent. On to `COc1cc2nc(N3CCN(C(=O)C4CCCO4)CC3)nc(N)c2cc1OC` (stereo not drawn), for which the inhibition is 0.3% (active).
The result for `O=C1OC(=O)C2C3CCC(O3)C12` (stereo not drawn) reads -1.3%; that for `Cc1cccc(C)c1OCC(C)N` (stereo not drawn), -0.4%.
For `NCC1OC(O[C@@H]2[C@H](O)C(OC3C(O)C(N)CC(N)C3OC3OC(CO)C(O)C(O)C3N)O[C@@H]2CO)C(N)C(O)C1O` (stereo partly drawn), the inhibition is -3.5%.
For `CCc1c(C)[nH]c2c1C(=O)C(CN1CCOCC1)CC2` (stereo not drawn), the inhibition was -0.8%.
Regarding `N#Cc1cc([N+](=O)[O-])c2sc(C(N)=O)[n+]([O-])c2c1`, the inhibition is 2.3% (active).
The result for `O=C(/C=C/c1ccc(O)cc1)c1ccc(O)cc1O` reads 20.8% (active); that for `COc1ccc(/C=C/C(=O)Nc2ccccc2C(=O)O)cc1OC`, 23.4% (active); that for `c1ccc([C@H]2CN3CCSC3=N2)cc1`, -2.6%.
On to `Cc1cnc(C(=O)NCCc2ccc(S(=O)(=O)NC(=O)NC3CCCCC3)cc2)cn1`, for which the inhibition was 5.4% (active).
The result for `CN1CCN(CC(=O)N2c3ccccc3C(=O)Nc3cccnc32)CC1` reads -2.7%; that for `CC(=O)[C@H]1CC[C@H]2[C@@H]3CCC4=CC(=O)CC[C@]4(C)[C@H]3CC[C@]12C`, -0.5%; that for `CN(C)CCCc1cc(C(=O)Nc2ccc(-c3ccncc3)cc2)ccc1O`, 2.5% (active).
As to `O=C(Nc1ccc([N+](=O)[O-])cc1Cl)c1cc(Cl)ccc1O`, the inhibition is 8% (active).
For `O=c1c(-c2ccc(O)cc2)coc2cc(O)cc(O)c12`, the inhibition was -5.9%.
With `CCN(CC)CC(=O)Nc1c(C)cccc1C`, the inhibition is -1.3%.
In the case of `Nc1nc(Nc2ccccc2)nc2c1ncn2[C@@H]1O[C@H](CO)[C@H](O)C1O` (stereo partly drawn), the inhibition was -2.6%.
As for `CCCCCCC/C=C\CCCCCCCCC(=O)O`, the inhibition is -3.4%.
Take `CC1=C(CC(=O)O)c2cc(F)ccc2/C1=C\c1ccc(S(C)=O)cc1` (stereo not drawn): the inhibition was -0.4%.
With `CCn1cc(C(=O)O)c(=O)c2ccc(C)nc21` the figure was -5.8%.
With `CC(C)(C)c1ccc(S(=O)(=O)/C=C/C#N)cc1` the figure was 1.2% (active); with `COc1ccccc1N1CCN(CCN(C(=O)C2CCCCC2)c2ccccn2)CC1`, 9.7% (active).
Turning to `C=C/C(C)=C/[C@@]1(C)SC(=O)C(C)=C1O`, the inhibition is -4.2%.
The result for `CC(C)(Oc1ccc(C2CC2(Cl)Cl)cc1)C(=O)O` (stereo not drawn) reads 2.5% (active).
With `CC/C(=C(\c1ccccc1)c1ccc(OCCN(C)C)cc1)c1ccccc1` the figure was 2.2% (active).
In the case of `NC(C(=O)N[C@@H]1C(=O)N2C(C(=O)O)=C(Cl)CS[C@H]12)c1ccccc1` (stereo partly drawn), the inhibition was 0.4% (active).
As to `Cc1cccc(C)c1OCC(N)C(C)C` (stereo not drawn), the inhibition is 4.5% (active).
In the case of `Cn1c(=O)c2c(nc(/C=C/c3cccc(Cl)c3)n2C)n(C)c1=O`, the inhibition is 11.3% (active).
Turning to `CC1=NS(=O)(=O)c2cc(Cl)ccc2N1`, the inhibition was -1.4%.
The result for `O=C1NCc2c1c1c3ccccc3[nH]c1c1[nH]c3ccccc3c21` reads 2.6% (active); that for `CCOC(=O)C1=C[C@]2(CC)CCCN3CCc4c(n1c1ccccc41)[C@@H]32`, 0.9% (active).
On to `CC1COc2c(N3CCN(C)CC3)c(F)cc3c(=O)c(C(=O)O)cn1c23` (stereo not drawn), for which the inhibition is -1.5%.
With `N[C@@H](Cc1ccc(F)cc1)C(=O)O` the figure was 0.8% (active); with `Nc1nc2c(ncn2COCCO)c(=O)[nH]1`, 0%.
The result for `CC(C)(C)NCC(O)COc1nsnc1N1CCOCC1` (stereo not drawn) reads 3.3% (active); that for `NCCCCN`, -2.1%; that for `CN1CCN(CCCN2c3ccccc3Sc3ccc(C(F)(F)F)cc32)CC1`, 27.4% (active).
With `CCCCc1oc2ccccc2c1C(=O)c1cc(I)c(OCCN(CC)CC)c(I)c1` the figure was -1%; with `CC(=O)O[C@H]1Cc2ccccc2N(C(N)=O)c2ccccc21`, 0.3% (active); with `O=C(O)c1cc2cc(F)ccc2[nH]1`, 6.8% (active).
`NNCCc1ccccc1`: the inhibition was -0.4%.
As for `C[C@]12C=CC(=O)C=C1CC[C@H]1[C@@H]3C[C@@H](O)[C@](O)(C(=O)CO)[C@@]3(C)C[C@H](O)[C@@]12F`, the inhibition was -107%.
The result for `C=C1N=C(N=NC2=C(S(=O)(=O)[O-])[C+]=C(S(=O)(=O)[O-])[C+]=C2)[C+](COP(=O)([O-])O)C(C=O)=C1O` reads -3.7%; that for `CC(C)(C=O)Cc1cc(C(C)(C)C)c(O)c(C(C)(C)C)c1`, -0.1%; that for `CCCCNc1cc(C(=O)O)cc(S(N)(=O)=O)c1Oc1ccccc1`, -3.4%.
The result for `OCc1cc(C(O)CNCCCCCCOCCCCc2ccccc2)ccc1O` (stereo not drawn) reads 12.5% (active).
As for `NC(=O)c1cc[n+](CC2=C(C(=O)O)N3C(=O)[C@@H](NC(=O)[C@@H](c4ccccc4)S(=O)(=O)[O-])[C@H]3SC2)cc1`, the inhibition was -1%.
The result for `OCc1ccc(-c2nn(Cc3ccccc3)c3ccccc23)o1` reads -2.6%; that for `Cc1cc(NC(=O)Nc2ccc3c(ccn3C)c2)sn1`, 4% (active); that for `CCCCCCCCCCC(C)(C)C(=O)Nc1c(OC)cc(OC)cc1OC`, -1%.
Turning to `Nc1ncnc2c1ncn2C1CCCO1` (stereo not drawn), the inhibition is -0.8%.
As to `CN(C)CCCN1c2ccccc2Sc2ccc(C(F)(F)F)cc21`, the inhibition was 24.1% (active).
For `COc1nc(C)nc(Cl)c1NC1=NCCN1`, the inhibition was -8.3%.
The result for `O=c1[nH]c(=O)n([C@H]2C[C@H](O)[C@@H](CO)O2)cc1Br` reads 2.6% (active); that for `COc1ccccc1CNCCCCCCNCCCCCCCCNCCCCCCCNc1ccccc1OC`, 1.8% (active).
With `C[C@]12CCC(=O)C=C1CC[C@@H]1[C@@H]2CC[C@@]2(C)[C@H]1CC[C@]2(O)C(=O)CO` the figure was 1.9% (active); with `CC(=O)O[C@H]1CC2(C)[C@@H](C[C@@H](O)[C@H]3[C@@]4(C)CC[C@@H](O)[C@@H](C)[C@@H]4CC[C@@]32C)/C1=C(/CCC=C(C)C)C(=O)O` (stereo partly drawn), 2.7% (active).
The result for `COC(=O)C1=CO[C@@H](O)[C@@H]2C(CO)=CC[C@H]12` reads -3.2%; that for `Brc1c(NC2=NCCN2)ccc2nccnc12`, -3.8%.
As for `CN(Cc1cnc2nc(N)nc(N)c2n1)c1ccc(C(=O)N[C@@H](CCC(=O)O)C(=O)O)cc1`, the inhibition is -2.2%.
As to `CC(=O)CCCCn1c(=O)c2c(ncn2C)n(C)c1=O`, the inhibition is 5.8% (active).
Take `C[C@H]1O[C@@H](n2cc(F)c(=O)[nH]c2=O)[C@H](O)[C@@H]1O`: the inhibition was 4.5% (active).
With `COc1ccc(Cl)cc1C(=O)NCCc1ccc(S(=O)(=O)NC(=O)NC2CCCCC2)cc1`, the inhibition was -5.6%.
The result for `O=C(O)CCCC[C@@H]1CCSS1` reads -2.4%; that for `NCCCNCCSP(=O)(O)O`, 1.1% (active).
On to `O=c1[nH]c(=S)[nH]c(-c2ccccc2)c1Cc1c(O)ccc2ccccc12`, for which the inhibition is 9% (active).
With `OCC1NCC(O)C(O)C1O` (stereo not drawn) the figure was 0.3% (active).
Take `O=C1NC(=O)/C(=C/c2ccc3c(c2)OC(F)(F)O3)S1`: the inhibition was -1.5%.
With `CCOC(=O)C(C)(C)Oc1ccc(Cl)cc1` the figure was -1.7%.
With `NC(N)=Nc1nc(CSCC/C(N)=N/S(N)(=O)=O)cs1` the figure was 0.1% (active); with `S=C(S)N1CCCC1`, 19.5% (active); with `COCC(=O)O[C@]1(CCN(C)CCCc2nc3ccccc3[nH]2)CCc2cc(F)ccc2[C@@H]1C(C)C`, -5.7%.
As for `CC(C)NC[C@H](O)COc1cccc2[nH]ccc12`, the inhibition was -0.8%.
With `Nc1ccc2c3c(cccc13)C(=O)NC2=O` the figure was 7.4% (active).
With `CN(C)CCN(Cc1cccs1)c1ccccn1` the figure was 7% (active); with `COc1cc2c(CCNC(C)=O)c[nH]c2cc1Cl`, -1.4%; with `CCN(CC)CCCC(C)Nc1ccnc2cc(Cl)ccc12` (stereo not drawn), -4.9%.
With `OC(CCN1CCCCC1)(c1ccccc1)C1CC2C=CC1C2` (stereo not drawn) the figure was 2.7% (active); with `COc1ccccc1N1CCN(CC(O)COc2cccc3ccccc23)CC1` (stereo not drawn), 8.9% (active); with `COc1ccc2c(c1)CCC1C2CC[C@@]2(C)C1CC[C@@H]2NCCCCCCN1C(=O)CCC1=O` (stereo partly drawn), -2.7%.
Consider `Nc1ncn([C@@H]2O[C@H](CO)[C@H](O)C2O)c(=O)n1` (stereo partly drawn), for which the inhibition was -0.8%.
With `CC(N)(Cc1ccc(O)cc1)C(=O)O` (stereo not drawn) the figure was 0%.
With `Cc1cc2c(cc1Cl)N(C(=O)Nc1ccnc3ccccc13)CC2`, the inhibition was 16.8% (active).
With `CC(C)(C)c1onc(OCP(=O)(O)O)c1CC(N)C(=O)O` (stereo not drawn) the figure was 4.7% (active); with `COc1ccc(CCN(C)CCc2ccc(OC)c(OC)c2)cc1OC`, -0.5%.
Take `CCc1cccc2c3c([nH]c12)C(CC)(CC(=O)O)OCC3` (stereo not drawn): the inhibition was 9.9% (active).
The result for `Brc1c(Br)c(Br)c2[nH]cnc2c1Br` reads 3.9% (active); that for `CN1CCc2cc(Cl)c(O)cc2[C@@H](c2ccccc2)C1`, 10.2% (active); that for `NC(=O)NO`, -13.4%.
Regarding `CC1CC2C3CCC4=CC(=O)C=C[C@]4(C)[C@@]3(F)[C@@H](O)C[C@]2(C)[C@@]1(O)C(=O)CO` (stereo partly drawn), the inhibition was 2.3% (active).
The result for `CC[C@H](C)C(=O)O[C@H]1CCC=C2C=C[C@H](C)[C@H](CC[C@@H]3C[C@@H](O)CC(=O)O3)[C@H]21` reads -6.8%.
With `CC[C@H](NC(=O)c1c(C)c(-c2ccccc2)nc2ccccc12)c1ccccc1` the figure was -2%; with `Cn1cnc2c1c(=O)[nH]c(=O)n2C`, 3.2% (active).
